Source: PubChem BioAssay
A selection: hits, their analogues and other compounds. The true share with any hit is near 2.6%.
p53ts 39C kill: p53ts cell cytotoxicity, nonpermissive temperature; H1299-p53A138V viability at 39C, ATP luminescence, 24 h; Potency, µM (highest dose often 46.1 µM), inactives show at the top dose activity change, negative = cell killing, actives largely listed as cytotoxic; actives 1.5% (n = 130,000); note: nearly all actives have a fitted effect of over 55% in size
FLuc inh: firefly luciferase inhibition; P08659; purified firefly luciferase, luminescence, 8 min; Potency, µM (doses to about 57.1 µM), for inactives: at the top dose activity change, negative = inhibition, actives largely listed as inhibitors; actives 2.2% (n = 72,000); note: nearly all actives have a fitted effect of over 40% in size
Target sequence (P08659 whole entry, looked up): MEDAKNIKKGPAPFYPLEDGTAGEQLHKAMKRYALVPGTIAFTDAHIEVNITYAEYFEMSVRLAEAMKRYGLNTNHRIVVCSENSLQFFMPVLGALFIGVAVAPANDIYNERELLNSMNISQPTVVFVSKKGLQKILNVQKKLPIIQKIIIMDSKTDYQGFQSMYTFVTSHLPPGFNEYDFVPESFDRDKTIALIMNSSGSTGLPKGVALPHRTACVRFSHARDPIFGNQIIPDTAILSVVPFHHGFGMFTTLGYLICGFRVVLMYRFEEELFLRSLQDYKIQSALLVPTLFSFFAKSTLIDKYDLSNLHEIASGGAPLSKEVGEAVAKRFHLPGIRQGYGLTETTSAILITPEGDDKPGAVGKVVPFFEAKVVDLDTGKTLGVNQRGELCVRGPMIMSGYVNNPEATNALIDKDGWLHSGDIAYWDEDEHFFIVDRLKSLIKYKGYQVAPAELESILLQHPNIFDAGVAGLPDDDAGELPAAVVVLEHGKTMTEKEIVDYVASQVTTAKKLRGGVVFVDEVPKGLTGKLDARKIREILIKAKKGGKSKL
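Inhibition of light generation by firefly luciferase from ATP and luciferin was profiled with concentration-response curves per sample, ATP held at 10 uM within the enzyme's linear range. Plates were read by luminescence after an 8-minute ambient incubation.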
p53ts 32C tox: cytotoxicity in p53ts cells at permissive temperature | actives 0.93% (n = 130,000) | AID 924 | Potency, µM (highest dose often 46.1 µM), inactives show top-dose activity change, negative = cytotoxicity, actives largely listed as cytotoxic | H1299-p53A138V at 32C, ATP luminescence viability, 24 h;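 note: 0% = DMSO and -100% = full killing by reference compound; nearly all actives have a fitted effect of over 55% in size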
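Viability by ATPlite luminescence after 24 h compound treatment (up to 46 uM) at the permissive 32C. Cells are H1299 carrying p53 A138V. Scale runs from DMSO basal to 100 uM tamoxifen as full kill; AC50 from Hill fits.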
An asterisk follows results filed as active; ? = inconclusive; nt = not tested or not shown; ! = repeats disagree; [ ] = another dose, or the depositor's remark. Calls come from the whole dose curve; as a rule, active = well fitted curve in the direction sought with a large enough effect; inconclusive = small, poorly fitted or top-dose-only effect, or another doubt; inactive = no such curve, though single readings can be large; an effect the other way counts as inactive or inconclusive. Unless noted, % is set by controls: 0 for no effect and ±100 for the full control effect; potency is the fitted concentration of half-maximal effect.

SMILES | p53ts 39C kill | FLuc inh | p53ts 32C tox
COc1ccc(-c2nc(SCC(=O)Nc3ccc4c(c3)OCCO4)c(-c3ccccc3)[nH]2)cc1 | -25% | nt | -16%
O=C(Nc1ccc2c(c1)OCCO2)c1cncc(Br)c1 | 10µM* | 10µM* | 10µM*
COC(=O)c1ccccc1NC(=O)c1nc(S(=O)(=O)Cc2ccccc2F)ncc1Cl | 16% | nt | 4%
CCCCn1c(NC(=O)c2ccc(F)cc2)c(C#N)c2nc3ccccc3nc21 | 13% | 1% | -9%
Cc1nc(N2CCCC2)ncc1C(=O)NCc1ccc(Cl)cc1 | 19% | nt | 9%
C=C1CC[C@H](O)C/C1=C/C=C1\CCC[C@]2(C)[C@H]1CC[C@H]2[C@@H](C)CCCC(C)C | 5%[20.6 µM] | 4%[25.5 µM] | -7%[20.6 µM]
COc1ccccc1C(=O)Nc1c(C(=O)N(CCN(C)C)Cc2ccco2)oc2ccccc12 | 20µM* | nt | 19%
N#Cc1ccc(OC(=O)c2cc(-c3ccc4c(c3)OCCO4)on2)cc1 | 13µM* | nt | ?
O=C(CC1(O)C(=O)N(CCc2ccccc2)c2ccc(Br)cc21)c1ccccc1O (centres undefined) | 20µM* | nt | 0%
CCCCCNC(=O)c1ccc2c(c1)nc(C)n2-c1cccc(C)c1 | 20µM* | nt | 13%
Cn1cccc1C(=O)N1CCC2(CCN(Cc3ccncc3)CC2)CC1 | 0% | 3%[11.4 µM] | -7%
O=C(CCN1C(=O)c2ccccc2Sc2ncccc21)Nc1ccc(F)cc1 | -4% | nt | 3%
c1ccc(N2CCN(c3nc4cc5c(cc4s3)OCO5)CC2)cc1 | -4% | ? | -6%
CCSc1ncc(Cl)c(C(=O)N2CCN(c3ccc(OC)cc3)CC2)n1 | 0% | nt | 4%
O=C(Cc1c(C(=O)O)[nH]c2ccccc12)Nc1ccc2c(c1)OCO2 | -5% | -6% | -4%
Cc1ccc(CSc2nc3cccnc3n2Cc2ccc(C(=O)NC3CCCCC3)cc2)cc1 | nt | nt | 11µM*
CCN(CC)c1ccc2cc(-c3nc4ccccc4[nH]3)c(=O)oc2c1 | 0.4µM* | 0.04µM* | 0.32µM*
CCSc1nnc(NC(=O)c2cnccn2)s1 | -4% | 1% | -4%
COc1ccc(NC(=O)CSc2nc(-c3ccccc3)nc3cc(=O)[nH]n23)cc1 | 9% | nt | -3%
CC1C(O)=C(c2nc3ccccc3[nH]2)C(=N)N1c1ccccc1 (centres undefined) | -17% | 25µM* | -4%
CCc1ccc(NC(=O)C2CCCN(S(=O)(=O)c3cccc4nsnc34)C2)cc1 (centres undefined) | -5% | nt | -8%
CCOc1ccccc1CNC(=O)c1ccc2c(c1)sc1nc(-c3cccc(OC)c3)cn12 | -22% | nt | 1%
CCOC(=O)CSc1nc2c(c(=O)n1-c1ccc(OCC)cc1)SCC2 | -3% | 1% | 10%
Cc1ccc(NC(=O)c2ccc(CNS(=O)(=O)c3ccc4c(c3)C(C)(C)C(=O)N4C)cc2)cc1F | -8% | nt | -5%
Cc1cc(C)cc(NC(=O)c2ccc3c(O)c(S(=O)(=O)c4ccccc4)c(=O)[nH]c3c2)c1 | 6% | nt | -5%
SMILES | p53ts 39C kill | FLuc inh | p53ts 32C tox
Cc1cc(C)c(-c2n[nH]c3c2C(c2ccccc2F)N(Cc2ccco2)C3=O)c(O)c1 (centres undefined) | 16µM* | nt | -23%
CCc1ccccc1NC(=O)CN(C)C(=O)Cn1ncc(Cl)c(Cl)c1=O | 3.2µM* | nt | 3.5µM*
CCCC12CN3CC(C)(CN(C1)C3c1ccc(OCc3ccccc3)cc1)C2=O (centres undefined) | -10% | nt | -4%
COc1ccc(-c2cc(C(=O)Nc3c(C)nn(Cc4ccc(Cl)cc4)c3C)no2)cc1 | -20% | 4% | -14%
CCCN(CCC)CC(O)Cn1cc(/C=C/C(=O)c2ccc(Br)cc2)c2ccccc21 (centres undefined) | 7.9µM* | nt | -21%
Clc1ccccc1CNCCCSc1nnnn1-c1ccccc1 | -8% | nt | ?
O=C(c1cc(-c2ccncc2)nc2ccccc12)N1CCN(c2ccc(N3CCOCC3)nn2)CC1 | 2% | -6% | -9%
CCCSc1oc(-c2cccs2)nc1S(=O)(=O)c1ccc(Cl)cc1 | 12% | nt | 4%
CCC(C)NC(=O)CCc1c(C)nc2cc(-c3ccc(OC)cc3OC)nn2c1C (centres undefined) | -6% | nt | 4%
O=C1CC(Sc2nnnn2C2CCCCC2)C(=O)N1c1ccccc1 (centres undefined) | ? | 16µM* | 0%
Cc1cccc([C@@H]2CN(C)CCc3c2cc(O)c(O)c3Cl)c1 | -19% | -1% | -11%
Cc1ccc(C(=O)Nc2cccc(-c3nc4cccnc4s3)c2C)cc1 | -4% | nt | -6%
O=C(c1cc(-c2ccc(Cl)cc2)on1)N1CCOCC1 | 13µM* | 13µM* | 10µM*
CCCOc1ccccc1-c1nc(SCC(=O)c2ccccc2)n[nH]1 | -11% | nt | -4%
Cc1csc2nc(-c3cccc(NC(=O)c4ccccc4Cl)c3)cn12 | ? | nt | -21%
COc1ccc(CNC(=O)c2cc(-c3ccc(Br)s3)nc3ccccc23)cc1 | 10µM* | nt | -6%
